{"source": "PubChem BioAssay", "note": "This is one part of the list. Values without a mark were called inactive. Calls of active or inactive are those of the source.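 How the source made its calls: active means mean inhibition above about 50% when retested at one dose (limit read from the data); inactive means the rest.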", "data": [{"experiment": "Ultra-Glo luciferase signal interference – biochemical, single concentration, SENP8 reaction pre-completed, artefact control for SENP inhibitor project, confirmation (AID 488919);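 further: plate controls were DMSO wells with completed reaction for no effect and substrate without enzyme for full effect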", "conditions": "Pre-incubated SENP8/Z-RLRGG-aminoluciferin, luciferase luminescence interference; at 12.5 µM; hits give high values", "values": [{"smiles": "O=c1c2ccccc2ncn1/N=C/c1ccccc1", "inhibition": "69% (active)"}, {"smiles": "CCc1ccc(NC(=O)C(=O)NNC(=O)c2cccs2)cc1", "inhibition": "5.2%"}, {"smiles": "CCOC(=O)c1sc(NC(=O)c2ccncc2)nc1C", "inhibition": "20%"}, {"smiles": "O=C1/C(=C/c2cccs2)CCc2ccccc21", "inhibition": "97.6% (active)"}, {"smiles": "CC(=O)Nc1ccc(/C=N/NC(=O)c2cccs2)cc1", "inhibition": "58.1% (active)"}, {"smiles": "O=C(Nc1ccccc1)c1cc2ccccc2[nH]1", "inhibition": "8.3%"}, {"smiles": "O=C(Nc1ccccc1Cl)Nc1cccc2cccnc12", "inhibition": "32.6%"}, {"smiles": "CCCCOc1ccc(-c2nnc(-c3ccco3)o2)cc1", "inhibition": "2%"}, {"smiles": "c1csc(-c2nc(-c3ccncc3)no2)c1", "inhibition": "42.1%"}, {"smiles": "Oc1ccccc1-c1cc(-c2ccc(Cl)cc2)n[nH]1", "inhibition": "75.2% (active)"}, {"smiles": "O=c1c(-c2ccccc2)coc2cc(O)ccc12", "inhibition": "74.8% (active)"}, {"smiles": "Cc1cccc(OCC(=O)Nc2ccccc2F)c1", "inhibition": "35.2%"}, {"smiles": "Cc1ccc(/C=N/NC(=O)c2cc3ccccc3cc2O)o1", "inhibition": "77.6% (active)"}, {"smiles": "Cc1cc(NC(=O)Nc2ccccc2[N+](=O)[O-])no1", "inhibition": "41.3%"}, {"smiles": "Cc1ccccc1Nc1nc(-c2cccnc2)cs1", "inhibition": "69.4% (active)"}, {"smiles": "Brc1ccc(-c2nnc(-c3ccccc3)o2)o1", "inhibition": "19.1%"}, {"smiles": "O=C(NC(=O)c1ccccc1)Nc1ccccc1O", "inhibition": "23.8%"}, {"smiles": "COc1ccc(NC(=O)Nc2cccc3cccnc23)cc1", "inhibition": "78.5% (active)"}, {"smiles": "Cc1cc(C(=O)Nc2nnc(C3CC3)s2)c(C)s1", "inhibition": "16.4%"}, {"smiles": "COc1cc(NC(=O)COC(=O)c2ccc([N+](=O)[O-])s2)cc(OC)c1OC", "inhibition": "0.3%"}, {"smiles": "COc1cccc(OCC(O)CNC(=O)c2oc3c(C)c(C)ccc3c2C)c1", "note": "(centres undefined)", "inhibition": "-0.9%"}, {"smiles": "c1ccc(-c2cc(-c3ccccc3)[nH]n2)cc1", "inhibition": "71.4% (active)"}, {"smiles": "COc1ccc(C(=O)Nc2ccc(C3(C#N)CCCC3)cc2)cc1OC", "inhibition": "83.2% (active)"}, {"smiles": "N=c1c2c3c(sc2nc2n1CCCCC2)CCCC3", "inhibition": "11.6%"}, {"smiles": "CC(=O)N1C(=O)/C(=C2\\SC(=S)N(NC(=O)c3ccc(O)cc3)C2=O)c2ccccc21", "inhibition": "3.7%"}, {"smiles": "Cc1nonc1C(=O)N/N=C/c1ccc(O)cc1", "inhibition": "66.2% (active)"}, {"smiles": "CNc1nc(Nc2ccc(C)c(Cl)c2)nc(N)c1[N+](=O)[O-]", "inhibition": "18.3%"}, {"smiles": "O=C(Nc1cccnc1Cl)c1cc(-c2ccccc2O)on1", "inhibition": "1.6%"}, {"smiles": "c1ccc(-c2noc(-c3cccs3)n2)nc1", "inhibition": "90.1% (active)"}, {"smiles": "Brc1ccccc1C1Nc2cccc3cccc(c23)N1", "inhibition": "3.4%"}, {"smiles": "COc1cccc(C(=O)Nc2ccc(NC(=O)c3ccco3)cn2)c1", "inhibition": "62.4% (active)"}, {"smiles": "C1=C(CCNc2ncnc3c2cnn3-c2ccccc2)CCCC1", "inhibition": "-4.4%"}, {"smiles": "Cc1ccnc(NC(=O)c2ccoc2C)c1", "inhibition": "80.1% (active)"}, {"smiles": "O=C(Nc1nnc(C2CC2)s1)c1ccccn1", "inhibition": "59.4% (active)"}, {"smiles": "O=C(Nc1nc2ccc([N+](=O)[O-])cc2s1)c1ccncc1", "inhibition": "15.8%"}, {"smiles": "O=c1c2c(nc3n1CCCCC3)sc1c(O)cccc12", "inhibition": "61.9% (active)"}, {"smiles": "CC1=CC(=C(C#N)c2nc3ccccc3s2)C=C(C)N1c1ccc(F)cc1F", "inhibition": "-9.8%"}, {"smiles": "O=C(NCc1ccccn1)c1c(O)c2c([nH]c1=O)CCCC2", "inhibition": "-3.1%"}, {"smiles": "Nc1ccc(-c2nnc(-c3ccc(-c4ccccc4)cc3)o2)cc1", "inhibition": "-0.8%"}]}]}
